Where “and” joins values, the source holds several entries; their conditions need not be identical. Equal entries are not always repeated. Results filed as inconclusive are left out. Where a call stands in place of a potency, no number is given. More than one record can exist for a structure, and the calls need not agree. Calls of active or inactive are those of the source. Calls come from the whole dose curve; as a rule, active = well fitted curve in the direction sought with a large enough effect; inconclusive = small, poorly fitted or top-dose-only effect, or another doubt; inactive = no such curve, though single readings can be large; an effect the other way counts as inactive or inconclusive.
Columns and labels:
MKL-1 = test: qHTS assay to identify novel small-molecules to repurpose for Merkel cell carcinoma treatment (AID 1296009); conditions: MCC and control cell lines, CellTiter-Glo viability, 72 h; series mostly up to 46 µM; note: nearly all actives have a fitted effect of over 60% in size
Outline: (§1)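 Cells exposed to NPC (8-point) and MIPE (11-point) compound dilutions for 72 hr at 37 degree celsius; viability read by CellTiter-Glo luminescence, normalized to no-cell and DMSO in-plate controls.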

MKL-2 = test: as above; conditions: MCC and control cell lines, CellTiter-Glo viability, 72 h; series mostly up to 46 µM
Outline: as §1

UISO = test: as above; conditions: MCC and control cell lines, CellTiter-Glo viability, 72 h; series mostly up to 46 µM
Outline: as §1

WaGa = test: as above; conditions: MCC and control cell lines, CellTiter-Glo viability, 72 h; series mostly up to 46 µM
Outline: as §1

C33A = test: Primary qHTS to identify gynecologic anti-cancer compounds using libraries of approved drugs and bioactive compounds (AID 1345084); conditions: Gynecologic cancer cell panel viability, ATPlite luminescence, 48 h; series mostly up to 57.5 µM; note: nearly all actives have a fitted effect of over 55% in size
Outline: (§2)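 Cell viability after 48 h drug treatment, ATPlite luminescence readout; five doses.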

Es-2 = test: as above; conditions: Gynecologic cancer cell panel viability, ATPlite luminescence, 48 h; series mostly up to 57.5 µM
Outline: as §2

HeLa = test: as above; conditions: Gynecologic cancer cell panel viability, ATPlite luminescence, 48 h; series mostly up to 57.5 µM
Outline: as §2

CASKI = test: as above; conditions: Gynecologic cancer cell panel viability, ATPlite luminescence, 48 h; series mostly up to 57.5 µM
Outline: as §2

CAOV3 = test: as above; conditions: Gynecologic cancer cell panel viability, ATPlite luminescence, 48 h; series mostly up to 57.5 µM
Outline: as §2

NIH3T3 = test: qHTS assay to identify novel small-molecules to repurpose for Merkel cell carcinoma treatment (AID 1296009); conditions: MCC and control cell lines, CellTiter-Glo viability, 72 h; at 44.8 µM (top of the series) unless noted; note: nearly all actives have a fitted effect of over 60% in size
Outline: as §1
Potency is the fitted concentration of half-maximal effect.

SMILES	Potency (MKL-1)	Potency (MKL-2)	Potency (UISO)	Potency (WaGa)	Potency (C33A)	Potency (Es-2)	Potency (HeLa)	Potency (CASKI)	Potency (CAOV3)	outcome (NIH3T3)
CN(C)CCCC1(c2ccc(F)cc2)OCc2cc(C#N)ccc21 (stereo unspecified)	inactive	inactive	inactive	inactive	inactive	inactive	inactive	–	–	–
C=CCc1cc(OC)c(O)c(C(=O)NCCO)c1	inactive	inactive	inactive	inactive	inactive	inactive	inactive	inactive	–	–
CC(C)C[C@H](NC(=O)[C@H](Cc1ccccc1)NC(=O)c1cnccn1)B(O)O	26.6 nM (active)	6 nM (active)	26.6 nM (active)	16.8 nM (active)	100 nM (active)	–	316 nM (active)	–	–	–
Cc1c(OCC(F)(F)F)ccnc1CS(=O)c1nc2ccccc2[nH]1 (stereo unspecified)	inactive	inactive	inactive	inactive	inactive	inactive	inactive	inactive	inactive	–
c1ccc2[nH]c(-c3cscn3)nc2c1	inactive	inactive	inactive	inactive	inactive	–	inactive	–	inactive	–
CCN(CC)C(=S)SSC(=S)N(CC)CC	1.18 µM (active) and 62.4 nM (active) and 422 nM (active)	1.32 µM (active) and 44.2 nM (active) and 531 nM (active)	1.05 µM (active) and 70 nM (active) and 473 nM (active)	935 nM (active)	–	15800 nM (active)	inactive	35.5 µM (active) and inactive	7080 nM (active)	–
Cc1ccc(S(=O)(=O)NC(=O)NN2CC3CCCC3C2)cc1 (stereo unspecified)	inactive	inactive and 26.4 µM (active)	inactive	inactive	inactive	inactive	inactive	inactive	–	–
CCC[C@@H]1C[C@@H](C(=O)N[C@@H]([C@H]2O[C@H](SC)[C@H](O)[C@@H](O)[C@H]2O)[C@@H](C)O)N(C)C1	inactive	inactive	inactive	inactive	inactive	inactive	inactive	inactive	–	–
Cc1nc2n(c(=O)c1CCN1CCC(c3noc4cc(F)ccc34)CC1)CCCC2	inactive	inactive	inactive	inactive	–	inactive	inactive	inactive	–	–
Clc1ccc(C(Cn2ccnc2)OCc2ccsc2Cl)c(Cl)c1 (stereo unspecified)	inactive	inactive	21100 nM (active)	inactive	inactive	inactive	inactive	inactive	inactive	–
CC[C@]1(O)C[C@H]2CN(CCc3c([nH]c4ccccc34)[C@@](C(=O)OC)(c3cc4c(cc3OC)N(C=O)[C@H]3[C@@](O)(C(=O)OC)[C@H](OC(C)=O)[C@]5(CC)C=CCN6CC[C@]43[C@@H]65)C2)C1	9.3 nM (active) and 33.5 nM (active)	11.9 nM (active)	3 nM (active) and 21.1 nM (active)	3.3 nM (active) and 26.6 nM (active)	631 nM (active)	891 nM (active)	891 nM (active)	–	–	–
COC(=O)C1=C(C)NC(C)=C(C(=O)OC(C)C)C1c1cccc2nonc12 (stereo unspecified)	inactive	inactive	inactive	inactive	inactive	inactive	inactive	inactive	inactive	–
CCN(CC)CCOc1ccc(Cc2ccccc2)cc1	inactive	inactive	inactive	inactive	inactive	inactive	inactive	inactive	–	–
Cn1c(NCCN(CCO)CCCc2ccc([N+](=O)[O-])cc2)cc(=O)n(C)c1=O	inactive	inactive	inactive	inactive	inactive	inactive	inactive	inactive	inactive	–
COc1cc2nc(N3CCN(C(=O)C4CCCO4)CC3)nc(N)c2cc1OC (stereo unspecified)	inactive	inactive	inactive	inactive	inactive	inactive	inactive	inactive	–	–
O=C(OC1C[C@H]2CC[C@@H](C1)[N+]21CCCC1)C(O)(c1ccccc1)c1ccccc1 (stereo partly specified)	inactive	inactive	inactive	inactive	inactive	inactive	inactive	inactive	inactive	–
O=C(c1ccccc1)c1ccc2n1CCC2C(=O)O (stereo unspecified)	inactive	inactive	inactive	inactive	inactive	inactive	inactive	inactive	inactive	–
Cc1ccc(C)c(OCCCC(C)(C)C(=O)O)c1	inactive	inactive	inactive	inactive	inactive	inactive	inactive	inactive	–	–
Nc1cc(C(Cl)=C(Cl)Cl)c(S(N)(=O)=O)cc1S(N)(=O)=O	inactive	inactive	inactive	inactive	inactive	inactive	inactive	inactive	inactive	–
CC1(C)CCC(C)(C)c2cc(NC(=O)c3ccc(C(=O)O)cc3)ccc21	inactive	–	inactive	inactive	inactive	inactive	inactive	inactive	inactive	inactive
CCCCC(CC)COC(=O)C(C#N)=C(c1ccccc1)c1ccccc1 (stereo unspecified)	inactive	–	–	inactive	inactive	inactive	inactive	inactive	–	inactive
Cc1nc(Nc2ncc(C(=O)Nc3c(C)cccc3Cl)s2)cc(N2CCN(CCO)CC2)n1	inactive	inactive	–	inactive	inactive	–	inactive	–	8910 nM (active)	–
NC(=NCc1ccccc1)NC(=O)c1nc(Cl)c(N)nc1N	inactive	–	inactive	inactive	–	–	–	–	–	–
OC(CN1CCN(c2cccc(Cl)c2)CC1)C(c1ccccc1)c1ccccc1 (stereo unspecified)	inactive	–	inactive	inactive	inactive	–	inactive	inactive	inactive	inactive

Reference: PubChem BioAssay (NCATS)
